Many of the other results were omitted from the sample, so hits are more common in it than they were.
Tb PYK inh: blocks Trypanosoma brucei pyruvate kinase. Q57TT1. TbPYK enzyme, Kinase-Glo Plus ATP luminescence, 45 min. Potency, µM (top dose mostly 76.8 µM), most hits filed as inhibitors. hit rate 0.12% among 410,000. AID 624173; further: nearly all actives have a fitted effect of over 50% in size
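Screened from lowest to highest concentration, compounds were pinned into TbPYK/substrate mixtures, and ADP (130 uM final) was added. Plates sat at room temperature for 45 min prior to Kinase-Glo Plus detection by luminescence.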
Sm TGR block: blocks Schistosoma mansoni thioredoxin glutathione reductase. Q962Y6. AID 485364. Potency, µM (titrated, usually from 114 µM), actives largely listed as inhibitors. purified TGR, DTNB reduction, TNB absorbance 405 nm. hit rate 3% among 360,000; further: nearly all actives have a fitted effect of over 60% in size
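First, TGR (20 nM dispensed) and NADPH were mixed with compound. Second, a 15 min room-temperature incubation followed. Third, further NADPH and then DTNB were added to start the reaction. Finally, TNB absorbance was monitored kinetically.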
Cycloheximide cs: affects cycloheximide protein synthesis inhibition readout, counter-screen; hit rate 12% among 300,000; cell reporter, cycloheximide protein synthesis inhibition counterscreen; AID 2314; max response, %; in the data active means max response mostly above about 13%, no sharp cut-off; inactive means mostly below about 14%; further: read at 38.3 µM for the half of the compounds with a filed dose
LmPK inhibitor: blocks Leishmania mexicana pyruvate kinase activity; Potency, µM (series often up to 57.5 µM), most hits filed as inhibitors; hit rate 0.37% among 290,000; Q27686; purified LmPK, Kinase-Glo ATP luminescence, 1 h; AID 1721
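In 50 mM imidazole pH 7.2 with 7 mM MgCl2, LmPK (0.1 nM) turned over PEP (0.5 mM) and ADP (0.1 mM) for 1 h at room temperature. Luciferase read-out of ATP.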
FBPA Giardia inh: Giardia lamblia aldolase inhibition; AID 2451; hit rate 0.71% among 290,000; purified Giardia FBPA; Potency, µM (titrated, usually from 59.6 µM), most hits filed as inhibitors; A8B2U2; further: nearly all actives have a fitted effect of over 55% in size
Target sequence (A8B2U2 whole entry, looked up): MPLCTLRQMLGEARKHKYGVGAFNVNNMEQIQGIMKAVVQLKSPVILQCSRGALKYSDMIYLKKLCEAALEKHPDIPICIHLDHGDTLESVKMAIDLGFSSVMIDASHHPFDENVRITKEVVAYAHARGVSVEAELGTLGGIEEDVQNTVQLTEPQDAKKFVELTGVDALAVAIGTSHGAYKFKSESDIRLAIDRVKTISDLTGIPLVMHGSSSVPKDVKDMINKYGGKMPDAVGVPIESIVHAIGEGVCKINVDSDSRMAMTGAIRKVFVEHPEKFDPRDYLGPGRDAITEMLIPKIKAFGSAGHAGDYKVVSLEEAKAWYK
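40 nM FBPA preincubated 10 min at RT with compound (up to 57.5 uM final), then substrate plus GAPDH/TPI/NAD/arsenate coupling and diaphorase/resazurin added. Fluorescence read after 20 min at RT, 525/598 nm.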
Shiga inhibitor: blocks Shiga toxin action in Vero cells; Vero cells, Shiga toxin protein synthesis inhibition reporter; inhibition, % at 38.7 µM; hit rate 9.2% among 290,000; AID 2315; in the data active means inhibition mostly above about 28%, no sharp cut-off; inactive means mostly below about 43%
Hits are given with their value; i = inactive; ? = inconclusive; nt = not tested or not shown; + = active, no number; [ ] = dose if it differs, or a comment. Unless noted, the call rests on the fitted dose curve; in most records, active means well fitted curve in the direction sought with a large enough effect; inconclusive means small, poorly fitted or top-dose-only effect, or another doubt; inactive means no such curve, though single readings can be large; an effect the other way counts as inactive or inconclusive.

SMILES	Tb PYK inh	Sm TGR block	Cycloheximide cs	LmPK inhibitor	FBPA Giardia inh	Shiga inhibitor
OCc1ccccc1N=c1ssnc1Cl	nt	?	i	i	i	i
CCCCc1ccc(-c2nn[nH]n2)nc1	i	nt	nt	nt	nt	nt
C/C(N)=C(/C#N)C(=O)CSc1nnc(Nc2c(C)cccc2C)s1	i	i	i	i	i	i
CC(C)CCn1c(=O)c2cccnc2n(CC(=O)Nc2ccccc2F)c1=O	i	i	nt	nt	nt	nt
COCC(C)n1c(C)cc(C(=O)COC(=O)c2nn(C)c(=O)c3ccccc23)c1C (stereo not drawn)	i	nt	nt	nt	nt	nt
COc1cccc(N=Cc2nc(-c3ccccc3)oc2OC(C)=O)c1	i	10µM	i	i	i	48.0
O=C(Nc1ccc(Nc2ccccc2)cc1)C(Cl)(Cl)Cl	i	i	27	i	i	49
Cc1ccc2c(CNCc3cccs3)c(C(=O)O)n(Cc3ccc(F)cc3)c2c1	i	i	nt	nt	nt	nt
O=C(O)c1ccc(N/N=C/c2ccc(-c3cc(Cl)ccc3Cl)o2)cc1	i	i	81.4	i	i	112.1
COc1ccccc1/C=C/C=N/Nc1cccc(C(=O)O)c1	i	i	42	i	i	132
O=C(Nc1ccc(Cl)cc1C(F)(F)F)c1ccccc1Cl	i	i	13	i	i	i
Cc1cc(NC(=O)Nc2ccc(N(C)C)cc2)c2cc(F)cc(F)c2n1	nt	nt	28.1	nt	i	34.2
CC(C)(C)c1ccc(OC(=O)c2ccc3nsnc3c2)cc1	i	i	i	i	i	i
N#Cc1ccc(C(=O)OCC(=O)Nc2cccc(S(=O)(=O)NC3=NCCC3)c2)cc1	i	nt	nt	nt	nt	nt
NS(=O)(=O)c1ccc(NC(=O)/C=C/c2cn(-c3ccccc3)nc2-c2cccc(Cl)c2)cc1	i	nt	i	i	i	i
CCOC(=O)C1CCN(C(c2ccccc2)c2c(O)cc(C)n(Cc3ccco3)c2=O)CC1 (stereo not drawn)	i	8.91µM	nt	nt	nt	nt
Cc1cc(NC(=O)CSc2nnc(-c3ccc(O)cc3)o2)no1	i	i	+	i	i	52
c1cncc(C(c2nnnn2C2CCCCC2)N2CCCCC2)c1 (stereo not drawn)	i	i	i	i	i	i
Clc1cccc(N2CCN(c3c4c(nc5nncn35)CCC4)CC2)c1	i	i	nt	nt	nt	nt
COC(=O)N1CCC2(CCN(Cc3ccc(C#N)cc3)CC2)CC1	i	nt	nt	nt	i	nt
O=C(Nc1cccc(-c2cn3ccccc3n2)c1)c1cccs1	i	i	33.7	i	i	60.8
CCOC(=O)c1[nH]c2ccc(F)cc2c1NC(=O)c1cc(OC)c(OC)c(OC)c1	i	i	i	i	i	i
Cc1ccc(/C=N/NC(=O)c2ccc3nc[nH]c3c2)s1	i	i	i	i	i	i
CCCCCC(=O)Nc1cc(S(=O)(=O)N2CCOCC2)ccc1Oc1ccc(OCC)cc1	i	i	nt	nt	nt	nt
Cc1ccc(OCc2nc(C#N)c(NCc3ccc4c(c3)OCO4)o2)cc1	i	i	i	i	i	i
SMILES	Tb PYK inh	Sm TGR block	Cycloheximide cs	LmPK inhibitor	FBPA Giardia inh	Shiga inhibitor
Cc1nn(CC(=O)Nc2ccc(OC(F)(F)F)cc2)c(=O)c2c(C)n(-c3ccc(Cl)cc3)nc12	i	i	nt	nt	nt	nt
CC(C)(C)c1ccc(OCCC(=O)NCCc2ccc(S(N)(=O)=O)cc2)cc1	i	i	i	i	nt	i
COc1ccccc1N=Cc1c(C)c(C#N)c2[nH]c3ccccc3n2c1=O	i	i	18.2	i	?	i
CCOC(=O)c1ccc(NC(=O)CSc2nc(N3CCOCC3)nc(N3CCOCC3)n2)cc1	i	i	i	i	i	i
c1nnc(NC2=NCCCCC2)s1	i	i	21.7	i	i	i
Cc1ccc(-c2nc3cnccn3c2Nc2ccccc2)o1	i	?	i	i	i	i
O=C(NCc1ccco1)/C(=C/c1ccc(Cl)cc1)NC(=O)c1ccco1	i	i	i	i	i	i
Cc1ccc(NC(=O)C2C(=O)N(CCO)C3(C)CC2c2ccccc2O3)cc1 (stereo not drawn)	i	i	22	i	i	i
Cc1ccc(O)c(/C=N/NC(=O)c2[nH]ncc2Br)c1	i	i	34	?	?	59
NNC(=O)c1sc(-c2ccccc2)cc1N	i	i	19	i	i	50
Cc1cc(C)n2nc(Nc3ccccc3)cc2n1	i	i	28	i	i	88
Cc1ccc(C(=O)CSc2ccccn2)cc1	i	i	46	i	i	113
CCCN(C(=O)c1ccco1)c1nnc(-c2cccc(C)c2)s1	i	i	61	i	i	72
CC1(C(=O)NS(=O)(=O)c2cccc(F)c2)CCN1C(=O)Cc1cccc2ccccc12 (stereo not drawn)	i	nt	nt	nt	nt	nt
Nc1ncnc2oc(-c3ccco3)c(-c3ccco3)c12	i	10µM	i	i	?	i
O=C1NC[C@@H](Cc2ccc(O)cc2)N(CCc2cc(C(F)(F)F)cc(C(F)(F)F)c2)C1=O	i	nt	nt	nt	nt	nt
CC(C)Oc1ccc(/C(O)=C2/C(=O)C(=O)N(CCN(C)C)C2c2cccs2)cc1 (stereo not drawn)	i	i	18.3	i	i	74.1
O=C(/C=C/Nc1ccc(F)c(F)c1)c1cccs1	i	i	40	i	i	53
Cc1ccc([C@@H]2C[C@H]3[C@@H](CN2S(=O)(=O)c2ccc(C)cc2)C(=O)C[C@@H](c2ccccc2F)N3S(=O)(=O)c2ccc(C)cc2)cc1	i	nt	nt	nt	nt	nt
CN1CCN(CCC(=O)N/N=C/c2ccccc2F)CC1	i	i	i	i	i	i
CCC(=O)NCCc1nc2cc(NC(=O)c3cccc(Br)c3)ccc2n1C	i	i	nt	nt	nt	nt
CC1(Cc2cc(Cl)ccc2C(F)(F)F)C(=O)Nc2cc(-c3ccccc3Cl)ccc21 (stereo not drawn)	i	nt	nt	nt	nt	nt
CCOC(=O)CN1N=C(/C=C/c2ccc(C(C)C)cc2)CCC1=O	i	i	35	i	i	i
CCOc1ccc2nc(NC(=O)CSc3cn[nH]n3)sc2c1	i	i	34	i	i	149
Cc1ccc(NC(=O)Cn2nnc3ccccc3c2=O)cc1	i	i	32	i	i	i
SMILES	Tb PYK inh	Sm TGR block	Cycloheximide cs	LmPK inhibitor	FBPA Giardia inh	Shiga inhibitor
Cc1ccc(-n2nc3ccc(N)cc3n2)cc1	i	i	27.8	i	i	i
O=C(CSc1ccc(-c2nc3ccccc3[nH]2)cn1)Nc1ccc2c(c1)OCCO2	i	i	18	i	i	i
COc1cccc(NC(=O)CN(C)C(=O)c2ccc(-c3ccc(Cl)cc3)o2)c1	i	?	nt	nt	nt	nt
COc1ccc(C2=NOC3(CC(=O)N(c4ccc(F)cc4)C3=O)C2)cc1 (stereo not drawn)	i	20µM	i	i	i	i
CC(C)(C)n1cnc2cc(NCc3cccs3)ccc21	i	i	30	i	i	120
Cc1n[nH]c(=S)n1Cc1ccccc1	i	i	i	i	i	i
O=C(Nc1ccsc1C(=O)O)c1cccc(Oc2ccccc2)c1	i	i	14	i	i	i

High-throughput results: PubChem, National Center for Advancing Translational Sciences (NCATS)
